# SMN2 splice enh: SMN2 splice variant enhancement. Potency, µM (doses to about 46.1 µM), for the others: top-dose activity change, positive = activation, hits mostly activators. AID 1458. 210,000 tested, 2.8% active. HEK293 SMN2-luciferase splicing reporter, luminescence, 30-36 h; note: % of control where 0% means no effect; nearly all actives have a fitted effect of over 55% in size
#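 HEK293 cells carry an SMN2 minigene-luciferase reporter in which exon 7 inclusion puts luciferase in frame. Cells were seeded at 2000 cells/well, attached for 10-12 hours, then exposed to compounds for 30-36 hours at 37C before ONE-Glo luminescence.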
# NPC1 prom act: activates the NPC1 promoter. 320,000 tested, 2.4% active. Huh7 NPC1 promoter luciferase reporter, 24 h. Potency, µM (series often up to 9.22 µM), inactives show at the highest dose activation, most hits filed as activators; note: % of control where 0% means no effect; nearly all actives have a fitted effect of over 60% in size
#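 Readout is luciferase luminescence, reflecting NPC1 promoter activation in stably transfected Huh7 cells after 24 h compound exposure at 37 °C in reduced-serum medium with 10% FBS.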
# ELG1 genotox: induces genotoxicity in HEK293T cells with luciferase-tagged ELG1; HEK293T ELG1-luciferase reporter, luminescence, 16 h; Potency, µM (series often up to 46 µM), for inactives: top-dose activity change, positive = activation, actives largely listed as activators; 330,000 tested, 1.3% active; note: % of control where 0% means no effect; nearly all actives have a fitted effect of over 60% in size
#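 Screening used a luciferase reporter fused to human ELG1 in HEK293T cells. Luminescence was read on a CCD plate imager after 16 hr exposure and 30 min ONE-Glo incubation.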
# KinaseGlo FLuc: counter-screen: inhibitors of Kinase-Glo firefly luciferase; Q27757; Kinase-Glo luciferase, ATP luminescence, 8 min; Potency, µM (top dose mostly 38.3 µM), inactives show at the highest dose activity change, negative = inhibition, hits mostly inhibitors; 200,000 tested, 0.28% active; AID 1379; note: % is set by controls: 0 for no effect and ±100 for the full control effect; nearly all actives have a fitted effect of over 60% in size
#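 Recombinant Kinase-Glo luciferase, 10 uM ATP (linear range), luciferin; imidazole pH 7.2 / KCl / MgCl2 / Tween / BSA buffer; 8 min RT; luminescence.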
# FLuc counter: firefly luciferase modulation, counter-screen for miR-21 project. purified FLuc, Km substrates, luminescence inhibition. AID 588342. Potency, µM (highest dose often 57.5 µM), without a hit: top-dose activity change, negative = inhibition, actives largely listed as inhibitors. 360,000 tested, 6.9% active;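 note: plate controls were vehicle for no effect and reference inhibitor for full effect; nearly all actives have a fitted effect of over 55% in size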
# Target sequence (P08659 whole entry, looked up): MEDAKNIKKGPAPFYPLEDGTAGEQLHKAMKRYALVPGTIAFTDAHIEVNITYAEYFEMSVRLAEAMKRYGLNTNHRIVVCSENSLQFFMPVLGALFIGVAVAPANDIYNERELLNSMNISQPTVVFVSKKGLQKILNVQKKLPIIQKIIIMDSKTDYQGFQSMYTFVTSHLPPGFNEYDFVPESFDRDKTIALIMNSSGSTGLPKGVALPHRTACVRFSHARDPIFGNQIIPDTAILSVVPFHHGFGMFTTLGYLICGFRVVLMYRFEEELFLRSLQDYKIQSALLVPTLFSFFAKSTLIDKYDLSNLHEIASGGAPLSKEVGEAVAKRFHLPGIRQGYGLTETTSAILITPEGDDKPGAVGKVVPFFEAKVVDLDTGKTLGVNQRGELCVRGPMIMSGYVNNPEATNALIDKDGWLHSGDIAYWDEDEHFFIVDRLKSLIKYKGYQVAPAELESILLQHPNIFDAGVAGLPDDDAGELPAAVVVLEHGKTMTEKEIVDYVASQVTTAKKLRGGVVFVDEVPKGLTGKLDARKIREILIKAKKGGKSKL
#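 Purified P. pyralis luciferase (10nM final) with 10uM D-luciferin and 10uM ATP (Km levels) in 50mM Tris acetate pH 7.5, 10mM Mg acetate, 0.01% Tween-20, 0.05% BSA; qHTS 6-point titration, ~60 µM downward; luminescence read.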
# Rab9 promoter act: activates the Rab9 promoter | Huh7 Rab9 promoter-luciferase reporter, luminescence, 24 h | Potency, µM (top dose mostly 9.22 µM), without a hit: top-dose activation, negative = inhibition, actives largely listed as activators | 320,000 tested, 2.8% active; note: % of control where 0% means no effect; nearly all actives have a fitted effect of over 60% in size
#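 Rab9 promoter-driven luciferase in stably transfected Huh7 cells; 1500 cells/well rested 2 h, exposed to compound in DMSO for 24 h at 37 °C, 5% CO2. Luminescence read 10 min after adding luciferase reagent at ambient temperature.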
# The depositor's hits bear a star; ? = inconclusive; nt = no result shown; [ ] = another dose, or the depositor's remark. Most compounds without a hit are left out; they make up all but 7.5% or so of the library. Calls come from the whole dose curve; as a rule, active = well fitted curve in the direction sought with a large enough effect; inconclusive = small, poorly fitted or top-dose-only effect, or another doubt; inactive = no such curve, though single readings can be large; an effect the other way counts as inactive or inconclusive. Potency is the fitted concentration of half-maximal effect.
SMILES,SMN2 splice enh,NPC1 prom act,ELG1 genotox,KinaseGlo FLuc,FLuc counter,Rab9 promoter act
Cc1cc(/C=C(\C#N)C(=O)Nc2ccccc2)c(C)n1-c1ccc(C(=O)O)cc1,nt,3%,-4%,nt,-5%,0%
S=C(NCCC1=CCCCC1)NCc1ccco1,22%,13%,3%,2%,?,?
Cc1ccc(N/C=C/C(=O)c2cccs2)cc1C,2.2µM*,24%,?,-18%,0.19µM*,3.5µM*
O=C(CCC1CCCCC1)NCCS(=O)(=O)N1CCN(c2ccccc2)CC1,nt,-2%,2%,nt,-1%,15%
Cc1ccc(NC(=O)C2OCCc3ccccc32)cc1 (stereo not drawn),nt,21%,7%,-1%,?,5%
COc1ccccc1NC(=O)c1ccccc1-c1nc(-c2ccccc2OC)no1,18%,5%,-7%,-8%,11µM*,8%
O=C1C=C(Nc2ccc(Cl)cc2)CC(c2ccc(Cl)cc2)C1 (stereo not drawn),-13%,-3%,9%,3%,11µM*,0%
Oc1cccc(/C=N/N=C/c2cccc(O)c2O)c1O,nt,-23%,?,nt,1.7µM*,-33%
COc1ccc(C(=O)Nc2nc3ccccc3c(=O)[nH]2)cc1,13µM*,0.71µM*,?,-11%,2.7µM*,0.4µM*
CCOc1ccccc1C(=O)N1CCCCC1CCN1CCOCC1 (stereo not drawn),8%,nt,nt,nt,0%,nt
N/C(=N\OC(=O)c1cccc2ccccc12)c1cccc([N+](=O)[O-])c1,13%,12%,1%,0%,?,15%
CCOc1ccc(NC(=O)c2cc3ccccc3cc2OC)cc1,nt,?,?,nt,5.4µM*,?
COc1cc(SC)ccc1C(=O)Nc1ccc(S(=O)(=O)N2CCCC2)cc1,-20%,0%,18%,-5%,-7%,-4%
COc1ccc(/C=N/N2C(=O)C3C4C=CC(CC4)C3C2=O)c(OC)c1 (stereo not drawn),3%,-9%,7%,-1%,?,3%
CCN(Cc1ccccc1)c1ccc(N=Nc2nn(C)c(C)c2[N+](=O)[O-])cc1,?,20%,11%,-8%,15µM*,25%
On1c(-c2ccccc2)nc2ccccc21,nt,-5%,5%,nt,?,-5%
CC(=O)Nc1ccc(SCC(=O)c2cc(C)n(-c3ccccc3)c2C)cc1,-20%,?,?,2%,5.4µM*,3.5µM*
O=C(Nc1ccc(Br)cc1)c1cnn2c1NC(=C1CC1)C=C2C(F)F,nt,nt,nt,nt,1%,nt
COc1ccc(OC)c(Nc2nc(-c3ccncc3)nc3ccccc23)c1,nt,-24%,-3%,nt,-1%,-14%
Cc1sc(=NC(=O)c2ccco2)n(C)c1-c1ccc(F)cc1,3.5µM*,2.8µM*,?,-3%,2.4µM*,2µM*
O=C(N/N=C\c1cccnc1)c1ccc(Cl)cc1Cl,nt,0%,1%,nt,?,2%
Cc1nc(-c2cccc(NC(=O)c3ccco3)c2)cs1,nt,0%,9%,nt,?,11%
CCOC(=O)c1ccc(NC(=O)CSc2ccc(-c3ccccn3)nn2)cc1,nt,-2%,?,nt,11µM*,-2%
CCOc1ccccc1-c1nnc(CS(=O)(=O)c2ccccc2)o1,nt,?,0%,nt,-1%,7%
c1ccc2sc(Sc3ncnc4sccc34)nc2c1,?,-7%,0%,-18%,0.95µM*,-15%
SMILES,SMN2 splice enh,NPC1 prom act,ELG1 genotox,KinaseGlo FLuc,FLuc counter,Rab9 promoter act
CCCCCCOc1ccc(C2C(=O)N(C3CCCCC3)CC(=O)N2CCC)cc1 (stereo not drawn),nt,nt,nt,nt,-1%,nt
CCOC(=O)C(C)Sc1ncnc2c1nnn2-c1ccc(F)cc1 (stereo not drawn),17%,?,17%,-4%,12µM*,?
Cn1c(-n2c(-c3ccco3)nc3ccccc3c2=O)nc2ccccc21,-10%,0%,-1%,-6%,21µM*,-5%
Cc1ccc(Oc2ccc3c(c2)C(=O)N(c2ccc(S(=O)(=O)Nc4nccs4)cc2)C3=O)cc1,-15%,-5%,-2%,-1%,19µM*,-5%
COc1cccc(-c2nc(-c3ccc(NC(=O)c4cccs4)cc3)no2)c1,-17%,30%,14%,0%,13µM*,?
CCC(=O)Nc1ccc2nc(SCc3ccccc3)sc2c1,nt,nt,nt,nt,15µM*,nt
COC(=O)c1ccc(-c2nc3cc(Cl)c(N)cc3s2)cc1,1.4µM*,0.71µM*,?,?,0.076µM*,0.89µM*
COc1ccccc1-c1noc(-c2ccccc2C(=O)Nc2ccccc2)n1,-3%,11%,4%,8%,11µM*,26%
COc1ccc(-c2nc3c4ccccc4ccn3c2C=O)cc1,-4%,-3%,3%,4%,-11%,7%
COc1ccc(-c2csc(COC(=O)C(C)(C)C)n2)cc1,nt,24%,6%,nt,2.4µM*,?
CCCCSc1nc2sc3c(c2c(=O)[nH]1)CC(C)(CC)OC3 (stereo not drawn),nt,-7%,-1%,nt,1%,-6%
COc1ccc(/C=N/Nc2cc(OC)ncn2)cc1,nt,3.5µM*,1.8µM*,nt,0.95µM*,1µM*
COC(=O)Cc1ccc(NC(=O)c2ccc(C)c(C)c2)cc1,?,?,5.2µM*,-6%,3µM*,2.5µM*
COc1ccc(/C(N)=N/OC(=O)/C=C/c2ccccc2)cc1,24%,-3%,5%,1%,15µM*,18%
CCc1ccc(NC(=O)C(=O)NCCc2sc(-c3ccc(OC)c(OC)c3)nc2C)cc1,nt,nt,nt,nt,-1%,nt
COc1cccc(OC)c1C(=O)Nc1cccc2c1CCCC2,nt,0%,-6%,nt,-9%,-2%
CCc1ncc(CN2CCCCC2C(=O)Nc2ccc(Oc3ccccc3)nc2)cn1 (stereo not drawn),nt,-3%,-2%,nt,4%,-4%
COc1ccc(-n2cnc3sccc3c2=O)cc1,nt,-4%,2%,nt,3%,9%
CC(=O)Oc1ccc(C(=O)Nc2cccc(NC(=O)c3ccco3)c2)cc1,nt,-17%,-6%,nt,15µM*,7%
O=C(CN(C(=O)CCC(=O)Nc1nccs1)c1cccc(C(F)(F)F)c1)NCC1CCCO1 (stereo not drawn),nt,1%,-2%,nt,-1%,-2%
Cc1cc(/C=C(/C#N)c2cccc(F)c2)c(C)n1-c1cccnc1,11µM*,?,5.2µM*,-3%,8.5µM*,?
O=C(O)C1CC[C@@](C(=O)O)(c2ccccc2)c2ccccc21 (stereo partly drawn),3%,nt,nt,0%,nt,nt
CCn1cc2c(n1)-c1c(oc(C(=O)Nc3cccc(C)c3C)c1C)CC2,nt,nt,nt,nt,-2%,nt
COc1ccc(C(=O)Nc2cccc(/C=C/c3nc4ccccc4c(=O)[nH]3)c2)cc1,nt,27%,-4%,nt,?,3.2µM*
Cc1ccc(-c2noc(-c3ccccc3F)n2)cc1,13µM*,?,2.6µM*,-9%,0.85µM*,2µM*

# Assay outcomes deposited in PubChem BioAssay by National Center for Advancing Translational Sciences (NCATS).
